The panel holds about 83,000 compounds, 20% with a hit somewhere; the sample as a whole holds those more often.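 Each cell line was grown in a 96-well plate and treated with one concentration of compound for 48 hours. Values below 10 were considered active.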 Activity calls are given as the source filed them.

Drawing on PubChem BioAssay (NCI), this text covers growth for 14 compounds.

In the test the test system is MDA-MB-468 breast. As to the kind of experiment: NCI-60 one-dose screen, 48 h (100 = growth as untreated, 0 = no growth, -100 = all killed). The settings on record: 10 µM unless noted.
Consider `O=C1c2ccccc2C(=O)c2c1ccc(C(=O)O)c2[N+](=O)[O-]`, for which the growth is 119% (inactive).

For `CSCCC1NC(=O)C(C(C)=Nc2ccccc2)=C1O` (centres undefined), the growth was 109% (inactive).

Take `C=C(C)[C@@H]1CC[C@]2(C)[C@H](CC=C3[C@@H]4CC(C)(C)CC[C@]4(C=O)CC[C@]32C)[C@@]1(C)CCCN`: the growth was 51.3% (inactive).

On to `O=C1/C(=C/c2ccccc2)SC(=S)N1CCc1ccc(O)cc1`, for which the growth was 73.9% (inactive).

On to `O=C1CC(c2ccccc2)Cc2nc3ccc(Cl)cc3cc21` (centres undefined), for which the growth was 10.2% (inactive).

For the compound `CSc1ccc2c3c(n(C[C@H](O)CO)c(=O)c2c1)-c1ccccc1C3=O`, the growth was 39.8% (inactive).

Regarding `N#Cc1c(-c2ccc(Cl)cc2)cc(-c2cc(O)ccc2O)nc1N`, the growth was 19.4% (inactive).

As to `COc1ccc2[nH]cc(-c3nc(-c4cn(C)c5ccncc45)cs3)c2c1`, the growth was 102% (inactive).

As to `COc1cc(-c2cc(/C=C/C(=O)c3ccc(F)c(F)c3)[nH]n2)cc(OC)c1OC`, the growth was 33.8% (inactive).

On to `COc1ccc(C2C3=C(COC3=O)N(CCO)c3cc4c(cc32)OCCO4)cc1` (centres undefined), for which the growth was 32.9% (inactive).

Regarding `Cc1ccc(S(=O)(=O)NCCCNc2nc(Nc3ccc(N4CCN(C)CC4)cc3)nc3ccsc23)cc1`, the growth is 12.3% (inactive).

Turning to `O=C1CC(=O)OC(c2ccc([N+](=O)[O-])cc2)O1`, the growth is -49.7% (active).

As for `COc1cc2nc(Cl)nc(Nc3cccc(C4=Nc5c(N)nc(N)nc5NC(c5ccc(Cl)cc5)C4)c3)c2cc1OC` (centres undefined), the growth was 27.5% (inactive).

For the compound `COc1ccc(-c2nnc(NC(=O)CN3CCN(c4cc5c(cc4F)c(=O)c(C(=O)O)cn5C4CC4)CC3)s2)cc1OC`, the growth is 93% (inactive).
